ADAM10 inh: human ADAM10 inhibitors, primary screen, biochemical, QFRET, HTS; AID 720582, 2013; 0.62% of 370,000 active; inhibition, % at 7 µM; Disintegrin and metalloproteinase domain-containing protein 10 (Homo sapiens), O14672; recombinant ADAM10, EDANS/DABCYL FRET peptide cleavage, 3 h;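 active = inhibition above a per-campaign cutoff equal to the mean of compounds falling between control-based bounds plus 3 SD, cut at about 20% in these data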
rCAG binder: binders of r(CAG) RNA repeats, primary screen, biochemical, fluorescence. r(CAG) RNA repeat, TO-PRO-1 dye displacement fluorescence. inhibition, % at 3 µM. 1.3% of 370,000 active. AID 651821, 2012;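 active = inhibition above the plate cutoff, the mean of all test compounds on that plate plus 3 SD, cut at about 35% in these data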;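 note: higher means more dye released from RNA so lower well fluorescence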
KLK7 zymogen act: proKLK7 zymogen activators, primary screen, biochemical, fluorescence intensity | Kallikrein-7 (Homo sapiens), P49862 | purified proKLK7, EDANS-DABCYL substrate fluorescence; 100% is mature enzyme control, 0% vehicle | activation, % at 7 µM | 0.9% of 370,000 active | AID 652039, 2013;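 active = activation above the mean of all tested compounds plus 3 SD, computed per campaign excluding outliers beyond control limits, cut at about 13% in these data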
Target sequence (P49862 whole entry, looked up): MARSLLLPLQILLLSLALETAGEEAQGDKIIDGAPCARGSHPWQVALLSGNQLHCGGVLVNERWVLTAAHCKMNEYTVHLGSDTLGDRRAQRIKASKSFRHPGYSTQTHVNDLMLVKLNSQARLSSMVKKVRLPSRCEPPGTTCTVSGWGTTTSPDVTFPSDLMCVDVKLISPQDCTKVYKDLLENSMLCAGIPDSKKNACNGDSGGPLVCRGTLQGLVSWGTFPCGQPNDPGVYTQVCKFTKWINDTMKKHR
ADAM17 inh: ADAM17 inhibitors, primary screen, biochemical, QFRET; Disintegrin and metalloproteinase domain-containing protein 17 (Homo sapiens), P78536; recombinant ADAM17, EDANS/DABCYL FRET peptide cleavage; inhibition, % at 6.95 µM; 0.83% of 370,000 active; AID 720648, 2013;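 active = inhibition above the mean of compounds lying between control limits plus 3 SD, set per campaign, cut at about 8.5% in these data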
NR3A LBD binder: binders of NR3A ligand-binding domain, primary screen, biophysical, differential scanning fluorimetry, uHTS. Glutamate receptor ionotropic, NMDA 3A (GRIN3A) ligand-binding domain. NR3A LBD differential scanning fluorimetry, Tm shift; 0% = protein alone, 100% = glycine-bound protein. Tm shift relative to glycine control, % at 25 µM. 2.5% of 340,000 active. AID 1259313, 2017;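 active = melting temperature shift of at least 10% of the positive control shift, at one fixed dose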
AHR act: AHR activators, primary screen, cell-based, luminescence, luciferase reporter, human. Aryl hydrocarbon receptor (Homo sapiens), P35869. AHR-responsive luciferase reporter cells. activation, % at 5 µM. 2.5% of 320,000 active. AID 2796, 2010; in the data active = activation above about 47%
rCAG binder conf: small molecules binding CAG repeat RNA – biochemical, fluorescence, confirmation; 70% of 4,300 active; shares compounds with rCAG binder; r(CAG) RNA repeat, TO-PRO-1 dye displacement fluorescence; inhibition, % at 3 µM;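 active = inhibition above a per-plate cutoff, the mean inhibition of sample wells plus 3 SD, cut at about 35% in these data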;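 note: loss of TO-PRO-1 fluorescence as compound displaces dye from 1x1 AA loop RNA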
DNA CAG counter: displacement of TO-PRO-1 from CAG DNA duplex, counter-screen for rCAG RNA repeat binder project, biochemical, fluorescence, TO-PRO-1 dye, d(CAG) DNA oligo; shares compounds with rCAG binder; d(CAG) DNA oligo TO-PRO-1 dye displacement; inhibition, % at 3 µM; 94% of 4,300 active;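 active = inhibition above its plate's cutoff, the mean test-well inhibition plus 3 SD, cut at about 4.8% in these data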;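 note: hits displace the dye from DNA and so lower well fluorescence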
ADAM10 confirm: human ADAM10 inhibitors, confirmation, biochemical, QFRET, triplicate; shares compounds with ADAM10 inh; inhibition, % at 6.95 µM; AID 743208, 2013; 1% of 2,100 active; ADAM10 QFRET peptide cleavage, EDANS fluorescence;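 active = inhibition above about 20% chosen separately for each screening run, limit read from the data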
ADAM17 ctr: ADAM17 inhibitors, counter-screen for ADAM10 exosite inhibitor project, biochemical, QFRET, high throughput; 0.5% of 2,100 active; AID 743214, 2013; ADAM17 QFRET peptide cleavage, EDANS fluorescence; inhibition, % at 6.95 µM; shares compounds with ADAM10 inh;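 active = mean triplicate inhibition above the solvent-only control wells' mean plus 3 SD, cut at about 12% in these data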
ADAM10 ctr: ADAM10 inhibitors, counter-screen for ADAM17 exosite inhibitor project, biochemical, FRET, human ADAM10. shares compounds with ADAM17 inh. recombinant ADAM10, EDANS/DABCYL FRET peptide cleavage, 3 h. 47% of 2,900 active. AID 743256, 2014. inhibition, % at 6.95 µM;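 active = mean inhibition over the triplicate runs exceeds the activity threshold set in the earlier primary screen, cut at about 20% in these data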
ADAM17 confirm: ADAM17 inhibitors, hit retest, confirmation, biochemical, QFRET peptide cleavage; 65% of 2,900 active; inhibition, % at 6.95 µM; recombinant ADAM17, EDANS/DABCYL QFRET peptide cleavage; shares compounds with ADAM17 inh;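 active = mean inhibition across replicates above the hit cutoff set in the primary screen, cut at about 8.5% in these data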
Large screens that a line does not name were inactive (follow-up assays come after a bar, where shown). In the library only some 7% were active in any assay of this set; here they are far more common.

COc1ccc2ccccc2c1C=Nn1c(-c2n[nH]c3c2CCC3)n[nH]c1=S	rCAG binder 47.5, ADAM17 inh 10.4 (no result: NR3A LBD binder, AHR act) | rCAG binder conf 49.4 | DNA CAG counter 18.0 | ADAM10 ctr inactive | ADAM17 confirm inactive
COc1ccc(CC(=O)Nc2cc(S(=O)(=O)N3CCCC3)ccc2Cl)c(OC)c1	none
CCSc1nc(-c2ccco2)ccc1C#N	rCAG binder 56.0, ADAM17 inh 13.7 | rCAG binder conf inactive | DNA CAG counter 8.6 | ADAM10 ctr inactive | ADAM17 confirm inactive
O=C1CCC[C@H]2C[C@H](NCCc3ccncc3)CC[C@]23CCCN13	none (no result: rCAG binder, KLK7 zymogen act, NR3A LBD binder, AHR act)
CC(C)c1ccc(/C=N/n2c(-c3ccccc3)n[nH]c2=S)cc1	rCAG binder 38.9, ADAM17 inh 10.1 | rCAG binder conf 46.4 | DNA CAG counter 13.2 | ADAM10 ctr inactive | ADAM17 confirm inactive
CC(C)(C)c1ccc(NC(=O)COC(=O)c2ccc(NS(=O)(=O)c3ccc(F)c(F)c3)cc2)cc1	rCAG binder 70.1, ADAM17 inh 9.6, NR3A LBD binder 30.4 | rCAG binder conf 66.8 | DNA CAG counter 24.1 | ADAM10 ctr 42.2 | ADAM17 confirm 20.1
O=C(Nc1cccc(F)c1)OCCN1CCCC12CCC(c1ccccc1)CC2 (stereo not given)	none (no result: rCAG binder, KLK7 zymogen act, NR3A LBD binder, AHR act)
COc1ccccc1NS(=O)(=O)c1ccc(Cl)c(NC(=O)c2sc3cc(Cl)ccc3c2Cl)c1	none
COc1cc(-c2nnc(SCC(=O)NN=Cc3c[nH]c4ccccc34)n2-c2ccccc2)cc(OC)c1OC	none (no result: NR3A LBD binder, AHR act)
O=[N+]([O-])c1cc(Cl)ccc1N1CCCC1	none
Cc1cc(SCC(=O)c2ccc(O)c(O)c2)n2nc(C)c(-c3ccccc3)c2n1	rCAG binder 50.4, ADAM17 inh 9.9, NR3A LBD binder 22.6 | rCAG binder conf 67.2 | DNA CAG counter 33.4 | ADAM10 ctr inactive | ADAM17 confirm 14.3
CCOC(=O)C1=C(C(=O)OCC)C2N(Cc3ccc(C#N)cc3)c3ccccc3[C@@]23C[C@@H](C(=O)OC)N(S(=O)(=O)c2c(C)noc2C)C3=N1 (stereo not given in full)	none (no result: NR3A LBD binder, AHR act)
N#Cc1ccc(-c2cccnc2)nc1SCC(=O)Nc1sc2c(c1C#N)CCC2	none (no result: ADAM10 inh, rCAG binder, KLK7 zymogen act, ADAM17 inh)
CCN(CC)C(=O)/C(=C/c1cn(S(=O)(=O)N(C)C)c2ccccc12)NC(=O)c1ccc(OC)cc1	none
CC(C)(C)c1nc(NC(=O)Nc2ccccc2)sc1Br	rCAG binder 36.2, ADAM17 inh 10.7 | rCAG binder conf inactive | DNA CAG counter 15.7 | ADAM10 ctr 35.0 | ADAM17 confirm 21.1
COC(=O)c1ccc(CN(c2ccc(C(=O)O)c(O)c2)S(=O)(=O)c2ccc(Cl)c([N+](=O)[O-])c2)cc1	ADAM10 inh 23.2, rCAG binder 43.1, ADAM17 inh 10.7, NR3A LBD binder 21.5 | rCAG binder conf 52.4 | DNA CAG counter 17.6 | ADAM10 confirm inactive | ADAM17 ctr inactive | ADAM10 ctr 38.6 | ADAM17 confirm 22.9
Cc1ccc(NS(=O)(=O)c2ccc(Cl)c(NC(=S)NC(=O)C3CCCCC3)c2)cc1Cl	ADAM10 inh 26.7, rCAG binder 44.9, ADAM17 inh 13.4, NR3A LBD binder 32.9 | rCAG binder conf 41.2 | DNA CAG counter 17.0 | ADAM10 confirm inactive | ADAM17 ctr inactive | ADAM10 ctr 46.2 | ADAM17 confirm 26.7
COc1ccc(CCNC(=O)c2cc(S(=O)(=O)N3CCOCC3)ccc2F)cc1	none
CCCCCCCC/C=C\CCCCCCCC(=O)NCCc1ccc(O)c(O)c1	ADAM10 inh 27.7, rCAG binder 47.3, ADAM17 inh 13.3 | rCAG binder conf inactive | DNA CAG counter 7.2 | ADAM10 confirm inactive | ADAM17 ctr inactive | ADAM10 ctr 25.8 | ADAM17 confirm 17.4
O=C(CSc1nnc(-c2ccco2)c(-c2ccco2)n1)c1ccccc1	ADAM10 inh 27.1, rCAG binder 74.6, ADAM17 inh 9.0 | rCAG binder conf 57.5 | DNA CAG counter 26.4 | ADAM10 confirm inactive | ADAM17 ctr inactive | ADAM10 ctr inactive | ADAM17 confirm inactive
O=C(CSc1nnc(-c2cccnc2)o1)N1CCCCC1	none
COc1cc(C)c(C(=O)Oc2cc(C)c(C(=O)O)c(O)c2C)c(O)c1C	rCAG binder 86.7, ADAM17 inh 11.1 | rCAG binder conf 83.6 | DNA CAG counter 51.7 | ADAM10 ctr inactive | ADAM17 confirm 10.7
O=C(CSc1nc2ccccc2s1)NNC(=S)Nc1ccc(Br)cc1	ADAM10 inh 21.1, rCAG binder 53.3, ADAM17 inh 12.7, NR3A LBD binder 27.2, AHR act 52.6 | rCAG binder conf 61.0 | DNA CAG counter 22.3 | ADAM10 confirm inactive | ADAM17 ctr inactive | ADAM10 ctr inactive | ADAM17 confirm inactive
N#CCCN(C(=O)COC(=O)c1cccc(S(=O)(=O)Nc2ccc([N+](=O)[O-])cc2)c1)c1ccccc1	rCAG binder 77.1, ADAM17 inh 9.2 | rCAG binder conf 77.0 | DNA CAG counter 34.9 | ADAM10 ctr inactive | ADAM17 confirm inactive
O=C(N[C@H](C(=O)N1CCC[C@H]1C(=O)NCCc1ccccc1Cl)c1ccccc1)C1CCCC1	none (no result: NR3A LBD binder, AHR act)
CCOc1ccccc1Nc1nc(-c2cccnc2)cs1	none (no result: AHR act)

Screening data deposited in PubChem by several laboratories.
